# Experimental data taken from the supplement of paper PMC4022240.
# ± gives the standard deviation.
# T1: HaloTag-ATRX ADD domain (163-292)
# T1 chain: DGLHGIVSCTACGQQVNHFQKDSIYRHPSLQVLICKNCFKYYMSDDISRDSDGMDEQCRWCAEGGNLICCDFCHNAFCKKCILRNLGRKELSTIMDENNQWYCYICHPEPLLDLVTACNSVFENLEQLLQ
# Tests used:
# Experiment in all cases: peptide microarray binding signal (635 nm), min-max normalized on array (fraction of array maximum); higher = stronger binding
# Conditions in all cases: peptide region: H3 1-13
# [1] = target: T1, HaloTag-ATRX ADD domain (163-292)
# Method: (§1)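 Histone 13-mer peptides were synthesized as cellulose conjugates with a C-terminal 20-atom PEG linker and printed in triplicate on nitrocellulose. The sequence given is the unmodified backbone; PTMs (Kme1/2/3, Kac, Sph/Tph, Rme/Rme2a/Rme2s, Rcit) are listed in the label and the 'peptide modifications' condition. Slides were probed at 4 °C for 1 h with biotin-labelled (HQ)5-HaloTag reader fusions (ATRX-ADD, ING2-PHD) then streptavidin-Alexa647, or with rabbit histone antibodies then anti-rabbit Alexa647. The mean 635 nm signal of the triplicate spots was scaled 0-1 between the lowest and highest values on each array.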
# [2] = target: HaloTag-ING2 PHD (mouse Ing2 200-280)
# Method: as §1
# [3] = target: anti-H3K4me3 antibody ab8580
# Method: as §1
# [4] = target: anti-H3K9me3 antibody ab8898
# Method: as §1
# [5] = peptide modifications: H3R2cit H3K9me3, binder concentration: 1:2,000 dilution
# [6] = peptide modifications: H3R2cit H3K9me3, binder concentration: 1:10,000 dilution
# [7] = peptide modifications: H3R2cit H3T3ph, binder concentration: 1:2,000 dilution
# [8] = peptide modifications: H3R2cit H3T3ph, binder concentration: 1:10,000 dilution
# [9] = peptide modifications: H3R2cit H3T6ph, binder concentration: 1:2,000 dilution
# [10] = peptide modifications: H3R2cit H3T6ph, binder concentration: 1:10,000 dilution
# [11] = peptide modifications: H3R2cit, binder concentration: 1:2,000 dilution
# [12] = peptide modifications: H3R2cit, binder concentration: 1:10,000 dilution
# [13] = peptide modifications: H3R2me1, binder concentration: 1:2,000 dilution
# [14] = peptide modifications: H3R2me1, binder concentration: 1:10,000 dilution
# [15] = peptide modifications: H3R2me1 H3K4ac, binder concentration: 1:2,000 dilution
# [16] = peptide modifications: H3R2me1 H3K4ac, binder concentration: 1:10,000 dilution
# [17] = peptide modifications: H3R2me1 H3K4me1, binder concentration: 1:2,000 dilution
# [18] = peptide modifications: H3R2me1 H3K4me1, binder concentration: 1:10,000 dilution
# [19] = peptide modifications: H3R2me1 H3K4me2, binder concentration: 1:2,000 dilution
# [20] = peptide modifications: H3R2me1 H3K4me2, binder concentration: 1:10,000 dilution
# [21] = peptide modifications: H3R2me1 H3K4me3, binder concentration: 1:2,000 dilution
# [22] = peptide modifications: H3R2me1 H3K4me3, binder concentration: 1:10,000 dilution
# [23] = peptide modifications: H3R2me1 H3K9ac, binder concentration: 1:2,000 dilution
# [24] = peptide modifications: H3R2me1 H3K9ac, binder concentration: 1:10,000 dilution
binder,measurement,setting,value
ARTKQTARKSTGG [H3 1-13 A Rcit T K Q T A R Kme3 S T G G],peptide microarray binding signal,"[1]; peptide modifications: H3R2cit H3K9me3, binder concentration: 50 nM",0.435 ± 0.044
same,peptide microarray binding signal,"[1]; peptide modifications: H3R2cit H3K9me3, binder concentration: 500 nM",0.525 ± 0.024
same,peptide microarray binding signal,"[2]; peptide modifications: H3R2cit H3K9me3, binder concentration: 10 nM",0.0492 ± 0.0064
same,peptide microarray binding signal,"[2]; peptide modifications: H3R2cit H3K9me3, binder concentration: 100 nM",0.0792 ± 0.014
same,peptide microarray binding signal,[3]; [5],0.137 ± 0.007
same,peptide microarray binding signal,[3]; [6],0.0635 ± 0.0071
same,peptide microarray binding signal,[4]; [5],0.676 ± 0.04
same,peptide microarray binding signal,[4]; [6],0.408 ± 0.044
ARTKQTARKSTGG [H3 1-13 A Rcit Tph K Q T A R K S T G G],peptide microarray binding signal,"[1]; peptide modifications: H3R2cit H3T3ph, binder concentration: 50 nM",0.00364 ± 0.00018
same,peptide microarray binding signal,"[1]; peptide modifications: H3R2cit H3T3ph, binder concentration: 500 nM",0.0133 ± 0.0009
same,peptide microarray binding signal,"[2]; peptide modifications: H3R2cit H3T3ph, binder concentration: 10 nM",0.00125 ± 3.1e-05
same,peptide microarray binding signal,"[2]; peptide modifications: H3R2cit H3T3ph, binder concentration: 100 nM",0.0167 ± 0.011
same,peptide microarray binding signal,[3]; [7],0.00283 ± 0.00066
same,peptide microarray binding signal,[3]; [8],0.00126 ± 8.7e-05
same,peptide microarray binding signal,[4]; [7],0.000846 ± 7.1e-05
same,peptide microarray binding signal,[4]; [8],0.000807 ± 2.9e-05
ARTKQTARKSTGG [H3 1-13 A Rcit T K Q Tph A R K S T G G],peptide microarray binding signal,"[1]; peptide modifications: H3R2cit H3T6ph, binder concentration: 50 nM",0.00621 ± 0.00039
same,peptide microarray binding signal,"[1]; peptide modifications: H3R2cit H3T6ph, binder concentration: 500 nM",0.0199 ± 0.0043
same,peptide microarray binding signal,"[2]; peptide modifications: H3R2cit H3T6ph, binder concentration: 10 nM",0.00382 ± 0.00065
same,peptide microarray binding signal,"[2]; peptide modifications: H3R2cit H3T6ph, binder concentration: 100 nM",0.0157 ± 0.0039
same,peptide microarray binding signal,[3]; [9],0.00345 ± 0.00082
same,peptide microarray binding signal,[3]; [10],0.00348 ± 0.00034
same,peptide microarray binding signal,[4]; [9],0.00166 ± 0.00026
same,peptide microarray binding signal,[4]; [10],0.00173 ± 0.00011
ARTKQTARKSTGG [H3 1-13 A Rcit T K Q T A R K S T G G],peptide microarray binding signal,"[1]; peptide modifications: H3R2cit, binder concentration: 50 nM",0.00937 ± 0.00037
same,peptide microarray binding signal,"[1]; peptide modifications: H3R2cit, binder concentration: 500 nM",0.0298 ± 0.0055
same,peptide microarray binding signal,"[2]; peptide modifications: H3R2cit, binder concentration: 10 nM",0.012 ± 0.0023
same,peptide microarray binding signal,"[2]; peptide modifications: H3R2cit, binder concentration: 100 nM",0.0101 ± 0.001
same,peptide microarray binding signal,[3]; [11],0.00315 ± 0.00061
same,peptide microarray binding signal,[3]; [12],0.00126 ± 0.00016
same,peptide microarray binding signal,[4]; [11],0.00101 ± 0.00014
same,peptide microarray binding signal,[4]; [12],0.000577 ± 1.6e-05
ARTKQTARKSTGG [H3 1-13 A Rme T K Q T A R K S T G G],peptide microarray binding signal,"[1]; peptide modifications: H3R2me1, binder concentration: 50 nM",0.0145 ± 0.00019
same,peptide microarray binding signal,"[1]; peptide modifications: H3R2me1, binder concentration: 500 nM",0.0334 ± 0.0026
same,peptide microarray binding signal,"[2]; peptide modifications: H3R2me1, binder concentration: 10 nM",0.0175 ± 0.0043
same,peptide microarray binding signal,"[2]; peptide modifications: H3R2me1, binder concentration: 100 nM",0.0456 ± 0.0031
same,peptide microarray binding signal,[3]; [13],0.000698 ± 1.7e-05
same,peptide microarray binding signal,[3]; [14],0.000742
same,peptide microarray binding signal,[4]; [13],0.00202 ± 0.0002
same,peptide microarray binding signal,[4]; [14],0.000461
ARTKQTARKSTGG [H3 1-13 A Rme T Kac Q T A R K S T G G],peptide microarray binding signal,"[1]; peptide modifications: H3R2me1 H3K4ac, binder concentration: 50 nM",0.00636 ± 0.00044
same,peptide microarray binding signal,"[1]; peptide modifications: H3R2me1 H3K4ac, binder concentration: 500 nM",0.00867 ± 0.00048
same,peptide microarray binding signal,"[2]; peptide modifications: H3R2me1 H3K4ac, binder concentration: 10 nM",0.0133 ± 0.0026
same,peptide microarray binding signal,"[2]; peptide modifications: H3R2me1 H3K4ac, binder concentration: 100 nM",0.0738 ± 0.0056
same,peptide microarray binding signal,[3]; [15],0.00115 ± 0.0001
same,peptide microarray binding signal,[3]; [16],0.001541 ± 1.5e-05
same,peptide microarray binding signal,[4]; [15],0.00402 ± 0.0014
same,peptide microarray binding signal,[4]; [16],0.0011 ± 2.2e-05
ARTKQTARKSTGG [H3 1-13 A Rme T Kme Q T A R K S T G G],peptide microarray binding signal,"[1]; peptide modifications: H3R2me1 H3K4me1, binder concentration: 50 nM",0.00746 ± 0.00026
same,peptide microarray binding signal,"[1]; peptide modifications: H3R2me1 H3K4me1, binder concentration: 500 nM",0.0155 ± 0.00095
same,peptide microarray binding signal,"[2]; peptide modifications: H3R2me1 H3K4me1, binder concentration: 10 nM",0.0585 ± 0.006
same,peptide microarray binding signal,"[2]; peptide modifications: H3R2me1 H3K4me1, binder concentration: 100 nM",0.147 ± 0.034
same,peptide microarray binding signal,[3]; [17],0.0545 ± 0.02
same,peptide microarray binding signal,[3]; [18],0.023 ± 0.0071
same,peptide microarray binding signal,[4]; [17],0.00248 ± 0.00029
same,peptide microarray binding signal,[4]; [18],0.00127 ± 1.3e-05
ARTKQTARKSTGG [H3 1-13 A Rme T Kme2 Q T A R K S T G G],peptide microarray binding signal,"[1]; peptide modifications: H3R2me1 H3K4me2, binder concentration: 50 nM",0.00715 ± 0.0002
same,peptide microarray binding signal,"[1]; peptide modifications: H3R2me1 H3K4me2, binder concentration: 500 nM",0.017 ± 0.0047
same,peptide microarray binding signal,"[2]; peptide modifications: H3R2me1 H3K4me2, binder concentration: 10 nM",0.219 ± 0.059
same,peptide microarray binding signal,"[2]; peptide modifications: H3R2me1 H3K4me2, binder concentration: 100 nM",0.175 ± 0.047
same,peptide microarray binding signal,[3]; [19],0.269 ± 0.14
same,peptide microarray binding signal,[3]; [20],0.0639 ± 0.0072
same,peptide microarray binding signal,[4]; [19],0.00439 ± 0.0014
same,peptide microarray binding signal,[4]; [20],0.00392 ± 0.00093
ARTKQTARKSTGG [H3 1-13 A Rme T Kme3 Q T A R K S T G G],peptide microarray binding signal,"[1]; peptide modifications: H3R2me1 H3K4me3, binder concentration: 50 nM",0.00765 ± 0.00016
same,peptide microarray binding signal,"[1]; peptide modifications: H3R2me1 H3K4me3, binder concentration: 500 nM",0.0187 ± 0.00094
same,peptide microarray binding signal,"[2]; peptide modifications: H3R2me1 H3K4me3, binder concentration: 10 nM",0.267 ± 0.048
same,peptide microarray binding signal,"[2]; peptide modifications: H3R2me1 H3K4me3, binder concentration: 100 nM",0.215 ± 0.13
same,peptide microarray binding signal,[3]; [21],0.449 ± 0.19
same,peptide microarray binding signal,[3]; [22],0.243 ± 0.053
same,peptide microarray binding signal,[4]; [21],0.106 ± 0.018
same,peptide microarray binding signal,[4]; [22],0.0312 ± 0.0012
ARTKQTARKSTGG [H3 1-13 A Rme T K Q T A R Kac S T G G],peptide microarray binding signal,"[1]; peptide modifications: H3R2me1 H3K9ac, binder concentration: 50 nM",0.0167 ± 0.0025
same,peptide microarray binding signal,"[1]; peptide modifications: H3R2me1 H3K9ac, binder concentration: 500 nM",0.121 ± 0.14
same,peptide microarray binding signal,"[2]; peptide modifications: H3R2me1 H3K9ac, binder concentration: 10 nM",0.0337 ± 0.00085
same,peptide microarray binding signal,"[2]; peptide modifications: H3R2me1 H3K9ac, binder concentration: 100 nM",0.0529 ± 0.0063
same,peptide microarray binding signal,[3]; [23],0.0105 ± 0.0012
same,peptide microarray binding signal,[3]; [24],0.00999 ± 0.00055
same,peptide microarray binding signal,[4]; [23],0.085 ± 0.13
same,peptide microarray binding signal,[4]; [24],0.0364 ± 0.046
